Test results as given in PubChem BioAssay AID588856 (National Center for Advancing Translational Sciences (NCATS), 2011).
“And” between values parts separate entries of the source, which are not always exact repeats. Equal entries are not always repeated. Among all 410,000 compounds or so, about 3,100 (0.76%) were called active. The call rests on the fitted dose curve; in most records, active means well fitted cell-killing curve with a large enough effect; inactive means no such curve, though single readings can be large or run the other way. Shown is part of a subset that was picked to be rich in actives. More than one record can exist for a structure, and the calls need not agree.

Assay: qHTS for Inhibitors of TGF-b: Cytotox Counterscreen
Conditions: HepG2 CAGA-GFP viability, ATP luminescence, 18 h; series mostly up to 46.1 µM; activity change, negative = cytotoxicity: at the top concentration
Text: TGF-b is a main component in the TGF-b signaling pathway which plays diverse roles in cellular and development pathways. TGF-b is mediated by transcription factors called "Smads". Although the Smad-dependent pathway is the primary canonical TGF-b signaling mode, TGF-b1 can also activate alternative signaling pathways, including those involving MAPK (ERK, JNK and p38). This interaction may mediate or enhance Smad-dependent responses, or can exert Smad-independent effects. The complexity of this signaling cascade allows the TGF-b superfamily to perform unique, overlapping or redundant functions. We believe that targeting the TGF-beta pathway at the Smad-transcription factor level may eliminate the consequences of disrupting the entire pathway and offer specificity without affecting other signaling pathways. Smad3 is the primary transducer of TGF-b's signals and Smad3 regulates many functions attributed to TGF-b signaling. We hypothesize that Smad3 inhibitors will selectively eliminate Smad3-specific TGF-beta signals without undesired off-target effects. We aim to identify Smad3-small molecule antagonists using a quantitative high throughput screening (qHTS) approach.
A high-throughput assay was developed to screen the NIH Molecular Libraries Small Molecule Repository (MLSMR). This is a cell based assay, where TGF-b is tagged with GFP. This is a counterscreen that evaluates the cytotoxicity of the compounds that were screened in the primary cell-based screen (AID 588855).
MH087449NIH Chemical Genomics Center [NCGC]
NIH Molecular Libraries Probe Centers Network [MLPCN]
Assay Submitter (PI): Sushil Rane, National Institute of […]
Suspensions of trypsinized HEPG2 CAGA-GFP cells were dispensed into white, tissue culture-treated, solid 1536-well plates at 5uL/well (1000 cells/well final concentration) in DMEM medium supplemented with 1% FBS. Plates were incubated at 37 degrees C for 2 hours, after which 23 nL of compounds or DMSO were delivered to each well using a pin tool. One uL of recombinant TGF-beta in DMEM (1% FBS) was then dispensed (500 pg/mL final concentration), and plates were incubated at 37 degrees C for 18 hours. Two uL of CellTiter Glo (Promega), a luminescence-based viability reagent, was dispensed, followed by a 10 minute room temperature incubation. The plates were then measured on a PerkinElmer ViewLux plate reader for luminescence (clear filter) using a 5 second exposure. The %Activity was determined from the corrected luminescence values. Wells containing media only (no cells) were used to normalize %Activity of identified toxic compounds; media-only wells corresponded to 100%Activity (complete cell-killing), while DMSO-dosed cell controls were used to normalize 0%Activity (no toxicity).
Concentration-response curves were fitted to the signals arising from the resulting luminescence. The concentration-effect curves were then classified based on curve quality (r2), response magnitude and degree of measured activity, and compounds were subsequently categorized based on their curve class.
Potency means the concentration at half of the fitted maximal effect.

Compound	activity change, negative = cytotoxicity	Potency
CCOC(=O)Nc1ccc(S(=O)(=O)N(C)C(C)C)cc1	0.514% (inactive)	
O=c1[nH]c(CCl)nc2cc(-c3ccc(Cl)cc3)sc12		4.47 µM (active)
COc1ccc(CN2C(CC(=O)Nc3cccnc3)c3ccc(C(F)(F)F)cc3S2(=O)=O)cc1 (centres undefined)	-2.15% (inactive)	
COc1cc(C(=O)N2CCC(c3ccncc3)CC2)cc(OC)c1OC	-29.2% (inactive)	
CCCS(=O)(=O)c1ncc(Cl)c(C(=O)Nc2scc(-c3ccccc3)c2C(=O)OCC)n1		11.2 µM (active)
Cc1cccc(CN2Cc3cccc4c3[C@H](C=CC4)CC2=S)c1	-24% (inactive)	
Cc1nnc(NC(=O)CSc2nccn2-c2cccc(C)c2C)s1	-20.3% (inactive)	
CCC(=O)N1CCc2cc(S(=O)(=O)NC(C(=O)Nc3ccc(C(C)=O)cc3)C(C)C)ccc21 (centres undefined)	-14.7% (inactive)	
CCOc1ccccc1NC(=O)CCn1cnnn1	0.0324% (inactive)	
O=C(CSc1nc(=O)[nH]c2c1CCCC2)Nc1cc(C(F)(F)F)ccc1Cl	-17.4% (inactive)	
COc1cc(NC(=O)c2[nH]cnc2C(N)=O)cc(C(=O)Nc2cccc(C(F)(F)F)c2)c1		7.08 µM (active)
O=C(N[C@@H]1C/C=C\C[C@@H](CC(=O)N(CCO)Cc2ccccc2)C(=O)N[C@H](Cc2ccccc2)COC1=O)OCC1c2ccccc2-c2ccccc21	-12.3% (inactive)	
Cc1ccc(S(=O)(=O)/N=C2\C=C(NS(=O)(=O)c3ccc(C)cc3)C(=O)c3ccccc32)cc1	-112% (inactive)	
O=C(CSc1nc(Nc2ccccc2)nc(N2CCOCC2)n1)Nc1cc(Cl)ccc1O		6.31 µM (active)
CN(C)c1ccc(/C=C/c2c3ccccc3nc3ccccc23)cc1	1.81% (inactive)	
Cc1ccc(C)c2sc(NC(=O)c3ccc(S(=O)(=O)N4CCCC4)cc3)nc12	-17.3% (inactive)	
CCn1cc(C(=O)NCCc2ccccc2)c(=O)c2cc(S(=O)(=O)N3CCCCCC3)ccc21	-21.5% (inactive)	
CCCC(O)(CCC)C(=O)NN(C(=O)CCl)c1cccc(C)c1		20 µM (active)
CCCCCn1c(CCNC(=O)c2ccc(F)cc2)nc2ccccc21	-40.8% (inactive)	
CCOc1ccc(Nc2nc3c(S(=O)(=O)c4cccc(Cl)c4)nnn3c3ccsc23)cc1	-14.5% (inactive)	
Cc1ccccc1CNC(=O)C1CCCN(S(=O)(=O)N(C)c2ccc(F)cc2)C1 (centres undefined)	-15.9% (inactive)	
COC(=O)c1cc(NC(=O)c2cnc(SC)nc2-c2ccccc2)cc(C(=O)OC)c1	-19.3% (inactive)	
CC(C)Cn1c(C2CC(=O)N(c3ccccc3Cl)C2)nc2ccccc21 (centres undefined)	-4.94% (inactive)	
COCCn1c(SCC(=O)c2cc(C)ccc2C)nc2cc(C(=O)NC3CCCC3)ccc2c1=O	-6.56% (inactive)	

Compound	activity change, negative = cytotoxicity	Potency
Cc1c(CN2CCC(CO)(CCOc3ccccc3)CC2)[nH]c2ccc(Cl)cc12		20 µM (active)
Cc1cc[n+](C2CCCCC2)cc1	-32.8% (inactive)	
CCc1ccc(CN(Cc2ccco2)C(=O)c2ccccc2Cl)cc1	-52% (inactive)	
OC(Cc1ccc2ccccc2n1)c1ccc(Cl)c(Cl)c1 (centres undefined)		inactive
C(=Nc1ccc(/C=C/c2ccnc3ccccc23)cc1)c1cc2c3c(c1)CCCN3CCC2	-21.8% (inactive)	
COc1ccc(-n2c(=O)c3c(c4cc(OC)ccc4n3C)n(Cc3cccc(C)c3)c2=O)cc1	-0.731% (inactive)	
C[N+]1(CC(=O)c2cccs2)CCOCC1	-3.11% (inactive)	
COc1ccccc1CNS(=O)(=O)c1cc(Br)cc2c1N(C(C)=O)C(C)C2 (centres undefined)	-4.39% (inactive)	
CN(C)C1=C2C=CC=CC2/C(=C2/C=Cc3ccccc32)C=C1 (centres undefined)	-6.33% (inactive)	
O=C(Cn1nc(Cc2cccnc2)c2ccccc2c1=O)N1CCN(c2ccccc2F)CC1	-35.2% (inactive)	
CCN(Cc1ccccc1)Cc1c(O)ccc2c(=O)c(-c3ccc(Cl)cc3Cl)coc12	-1.33% (inactive)	
CCOc1ccc(OCC)c(NS(=O)(=O)c2ccc3[nH]c(=O)ccc3c2)c1	-16% (inactive)	
Brc1nc2ncnc(NCc3ccco3)c2[nH]1	-23.3% (inactive)	
CCC1CCCCN1S(=O)(=O)c1ccc(NC(=O)c2cc(=O)c3ccccc3o2)cc1 (centres undefined)	-20.4% (inactive)	
O=C(C1COc2ccccc2O1)N(Cc1cccnc1)c1nc2c(F)cc(F)cc2s1 (centres undefined)	-4.6% (inactive)	
COc1ccc(CCNC(=O)c2cnc3sc(N4CCCCCC4)nn3c2=O)cc1OC	4.28% (inactive)	
COc1ccc(-c2onc(C)c2C)cc1S(=O)(=O)NCCc1ccccc1	-6.23% (inactive)	
O=C(c1cccc(Br)c1)N1CCN(Cc2cc(=O)n3nc(-c4ccccc4)sc3n2)CC1	-18.3% (inactive)	
Cc1ccccc1CN1CCC(CNC(=O)c2c(C)oc3ncnc(N4CCCCC4)c23)CC1	-36.1% (inactive)	
O=C(NC1(C(F)(F)F)N=C(c2ccccc2)N(C2CCCCC2)C1=O)c1ccccc1F (centres undefined)	-0.647% (inactive)	
COc1ccc(NC(=O)CCCN2C(=O)CCn3nc(-c4cn(C)c5ccccc45)cc32)cc1OC	-1.61% (inactive)	
CN(Cc1ccccc1)c1ccc(/C=C/c2ccnc3ccccc23)cc1	-29.2% (inactive)	
c1ccc2c(CCN3CCNC[C@H]3Cc3cccc4ccccc34)cccc2c1		12.6 µM (active)
CN(C(=O)CSc1nc2ccc(NC(=O)COc3ccccc3)cc2s1)c1ccccc1	-19.4% (inactive)	

Compound	activity change, negative = cytotoxicity	Potency
CCCCc1nn2c(=O)cc(COC(=O)c3cccc(NC(=O)COc4ccccc4)c3)nc2s1	-3.96% (inactive)	
Cc1ccc(F)cc1NC(=O)CCSc1nc(-c2ccco2)cc(C(F)(F)F)n1	-14.5% (inactive)	
Cc1cccc(OCC(O)CN2CCN(CCN3C(=O)c4cccc5cccc(c45)C3=O)CC2)c1C (centres undefined)		12.6 µM (active)
O=C(Cc1csc(Nc2nc(=S)[nH]c3ccccc23)n1)NCCCN1CCN(c2cccc(Cl)c2)CC1	-22.2% (inactive)	
OC[C@@H]1O[C@H](n2cnc3c(SCc4ccccc4)ncnc32)[C@H](O)[C@H]1O	-22.8% (inactive)	
CCOC(=O)Cn1c(=O)n(-c2ccccc2OC)c2nc(-c3cccc(F)c3)nc(C(N)=O)c21	0.0444% (inactive)	
O=c1cc(-c2ccccc2)n2c(SCc3ccccc3)nnc2[nH]1		inactive
O=C(CN1c2ccccc2S(=O)(=O)c2ccccc21)Nc1cccc(C(F)(F)F)c1	-28.4% (inactive)	
COc1ccc(CC(=O)Nc2ccc(-c3nc4ccccc4s3)c(C)c2)cc1	-2.33% (inactive)	
O=C(Nc1cccc(-c2cccc(Cl)c2)c1)C1CCN(C2CCC2)CC1	-73.6% (inactive)	
Cc1cccc(-c2nc3ccc(C(=O)NCCN4CCN(C)CC4)cc3nc2-c2cccc(C)c2)c1		12.6 µM (active)
COc1cc(OC)c2c(C)cc(=O)oc2c1C(CCN1CCCCC1)c1ccc(N(C)C)cc1 (centres undefined)	-34.4% (inactive)	
CCOC(=O)C[C@H]1c2ccc(C(F)(F)F)cc2S(=O)(=O)N1c1ccccc1		inactive and 7.08 µM (active)
O=C(O)C1=C/C(=C/C=[N+]2c3cc(O)c(O[C@H]4OC(CO)[C@@H](O)[C@@H](O)[C@@H]4O)cc3C[C@@H]2C(=O)[O-])C[C@H](C(=O)O)N1 (some centres undefined)	-11.6% (inactive)	
CC(C)(C)c1ccc(C(=O)C[N+]2(C)CCCc3ccccc32)cc1 (centres undefined)	-29.9% (inactive)	
CC(C)(C)n1ncc2c(=O)n(Cc3ccc(C(=O)c4ccccc4)cc3)cnc21	0.159% (inactive)	
O=C(CSc1nc(Nc2ccc(F)c(F)c2)c2ccccc2n1)c1ccc(Cl)cc1	-28.6% (inactive)	
COc1cc(OC)c(N(C)C(=O)c2cc3c(=O)oc4ccccc4c3s2)cc1Cl	-20% (inactive)	
O=C(COc1ccccc1C(=O)Nc1ccccc1)Nc1cccc(F)c1	-3.03% (inactive)	
CCCC[C@@H]1CN=C(N)N1CCc1cc(C(F)(F)F)cc(C(F)(F)F)c1		15.8 µM (active)
O=C(NCCc1ccc(Cl)cc1)c1ccc2c(c1)N(Cc1ccc(F)cc1)C(=O)CS2	-17.8% (inactive)	
O=C(N/N=C/c1cccc2cccnc12)[C@H]1C[C@@H]1c1ccccc1	-31.3% (inactive)	
Cc1ccc(-c2nc(S(=O)(=O)c3ccc(C)cc3)c(N3CCCCCC3)o2)cc1	-18.7% (inactive)	
CCCN1CCC(=O)N(C(CSc2ccc(OC)cc2)Cc2ccccc2)CC1 (centres undefined)	-31.2% (inactive)	

Compound	activity change, negative = cytotoxicity	Potency
COc1cc(OC)c(/C=C/c2ccnc3ccccc23)c(OC)c1	-60.5% (inactive)	
CCOC(=O)Nc1ccc2c(c1)N(C(=O)CN1CCN3CCCC3C1)c1ccccc1CC2 (centres undefined)	-21.2% (inactive)	
Cc1ccccc1C(=O)Nc1sc2c(c1C(=O)N1CCC(C)CC1)CCCC2	-3.63% (inactive)	
O=C(CCl)Nc1cccc(CP(=O)(c2ccccc2)c2ccccc2)c1		15.8 µM (active)
CCOc1ccc(N(CC)C(=O)C2CCN(S(=O)(=O)c3cccc4nonc34)CC2)cc1	0.639% (inactive)	
COc1cccc(Cn2c(CNS(=O)(=O)c3ccc(Cl)s3)nc3cccnc32)c1	-23.5% (inactive)	
CCOc1cccc(C(=O)Nc2nnc(S(=O)(=O)N(C)c3ccc(C)cc3)s2)c1	-6.76% (inactive)	
COc1cccc(CNC(=O)c2ccc3c(c2)N(Cc2ccc(C(F)(F)F)cc2)C(=O)c2ccccc2S3)c1OC	-21.3% (inactive)	
CCN1CCCC1CNC(=O)c1ccc2c(c1)NC(=O)/C(=C\c1ccccc1F)S2 (centres undefined)		15.8 µM (active)
CC(C)(C)OC(=O)C[C@@H]1C/C=C\C[C@@H](CC(=O)N[C@H](CO)Cc2ccccc2)C(=O)NC[C@@H](c2ccccc2)OC1=O	-6.66% (inactive)	
CCCN(C(=O)Cn1ncc2c([nH]c3ccc(C)cc32)c1=O)c1ccccc1C	4.59% (inactive)	
COc1ccc2oc(-c3ccc(C)c(NC(=O)c4sc5ccccc5c4Cl)c3)nc2c1	-8.16% (inactive)	
O=C1C[C@H]2C=CCc3cccc(c32)CN1Cc1ccccc1	-36.9% (inactive)	
Cc1cc(C)cc(NS(=O)(=O)c2ccc(Oc3ncc(C(F)(F)F)cc3Cl)cc2)c1		12.6 µM (active)
CCOC(=O)CSc1nc2c(c(=O)n(Cc3ccccc3Cl)c(=O)n2C)n1C	-17.5% (inactive)	
CN(C)S(=O)(=O)c1ccc(C(=O)N(Cc2cccnc2)c2nc3c(F)cc(F)cc3s2)cc1	-12.8% (inactive)	
COc1ccc(CN(C(=O)CSc2nnc(-c3ccc(OC)c(OC)c3)o2)c2ccc(F)cc2)cc1	-10% (inactive)	
O=C(c1ccco1)N(Cc1cccs1)c1ccc(O)cc1	-6.33% (inactive)	
CC(C)c1ccc2c(c1)c(SC(C)(C)C)c(CC(C)(C)C(=O)O)n2Cc1ccc(Cl)cc1		10 µM (active)
O=C1C=CC(=O)N1c1ccc(N2CCCCC2)cc1		17.8 µM (active)
COc1cccc(CNC(=O)C(=O)NCC(c2cccs2)S(=O)(=O)c2ccccc2)c1 (centres undefined)	-3.22% (inactive)	
CCOC(=O)c1cnc2sccn2c1=O	-1.63% (inactive)	
